Test results published in the supplement of paper PMC11732987, “Enantioselective OTUD7B fragment discovery through chemoproteomics screening and high-throughput optimisation” (Communications Chemistry, 2025).

Assays:
Test in all cases: log2 ratio of Biotin-Ahx-Ub-VS probe labelling (fragment/DMSO); higher = less target engagement (more negative = stronger competition), active = hit call of the paper (q ≤ 0.05, log2 ratio ≤ -1)
Conditions in all cases: compound concentration: 200 uM; treatment time: 3 h
ALG13 = target: T1, ALG13 (UniProt Q9NP73)
T1 sequence (whole entry): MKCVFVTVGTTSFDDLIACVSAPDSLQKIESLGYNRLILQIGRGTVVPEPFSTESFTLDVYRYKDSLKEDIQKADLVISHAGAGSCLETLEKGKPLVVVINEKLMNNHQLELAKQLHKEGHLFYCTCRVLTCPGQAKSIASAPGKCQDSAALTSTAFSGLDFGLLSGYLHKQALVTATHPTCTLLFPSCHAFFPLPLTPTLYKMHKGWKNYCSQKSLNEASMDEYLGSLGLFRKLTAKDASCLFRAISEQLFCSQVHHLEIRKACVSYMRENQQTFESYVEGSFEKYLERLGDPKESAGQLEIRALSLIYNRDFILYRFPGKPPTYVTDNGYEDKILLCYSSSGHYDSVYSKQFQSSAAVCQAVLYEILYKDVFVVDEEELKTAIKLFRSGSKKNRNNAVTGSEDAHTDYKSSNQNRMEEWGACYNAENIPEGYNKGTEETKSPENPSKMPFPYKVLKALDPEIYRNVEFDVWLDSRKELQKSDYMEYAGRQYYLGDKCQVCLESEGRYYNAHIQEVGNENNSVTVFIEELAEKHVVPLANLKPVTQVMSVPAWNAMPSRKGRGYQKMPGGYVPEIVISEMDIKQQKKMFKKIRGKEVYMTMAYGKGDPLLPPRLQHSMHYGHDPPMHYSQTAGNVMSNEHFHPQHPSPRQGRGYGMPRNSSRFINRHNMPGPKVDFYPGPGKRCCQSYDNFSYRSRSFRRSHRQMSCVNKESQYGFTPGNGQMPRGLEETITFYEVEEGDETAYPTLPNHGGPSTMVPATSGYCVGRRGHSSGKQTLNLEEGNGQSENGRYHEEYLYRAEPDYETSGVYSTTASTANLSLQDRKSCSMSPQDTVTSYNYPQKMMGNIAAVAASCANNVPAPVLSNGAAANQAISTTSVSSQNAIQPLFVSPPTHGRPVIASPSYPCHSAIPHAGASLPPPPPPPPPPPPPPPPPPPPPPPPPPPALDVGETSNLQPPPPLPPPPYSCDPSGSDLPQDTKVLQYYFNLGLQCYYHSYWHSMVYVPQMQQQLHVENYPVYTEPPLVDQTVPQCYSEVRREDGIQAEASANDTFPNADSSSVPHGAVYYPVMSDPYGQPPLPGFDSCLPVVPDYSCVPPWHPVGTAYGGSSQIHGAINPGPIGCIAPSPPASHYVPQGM
Summary of the method: (§1)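 Using Biotin-Ahx-Ub-VS at 0.5 µM final for 1 h, DUBs were labelled in HEK293T lysate (495 µg per sample) that had first been treated in triplicate with fragment at 200 µM or vehicle for 3 h. NeutrAvidin enrichment, LysC and trypsin digestion and diaPASEF LC-MS/MS followed. Spectronaut label-free quantities were global-median-normalised. Values are average log2 fragment/vehicle ratios by unpaired t-test, using proteins with ≥2 unique peptides.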

ATXN3 = ATXN3 (UniProt P54252)
ATXN3, sequence (P54252 whole entry): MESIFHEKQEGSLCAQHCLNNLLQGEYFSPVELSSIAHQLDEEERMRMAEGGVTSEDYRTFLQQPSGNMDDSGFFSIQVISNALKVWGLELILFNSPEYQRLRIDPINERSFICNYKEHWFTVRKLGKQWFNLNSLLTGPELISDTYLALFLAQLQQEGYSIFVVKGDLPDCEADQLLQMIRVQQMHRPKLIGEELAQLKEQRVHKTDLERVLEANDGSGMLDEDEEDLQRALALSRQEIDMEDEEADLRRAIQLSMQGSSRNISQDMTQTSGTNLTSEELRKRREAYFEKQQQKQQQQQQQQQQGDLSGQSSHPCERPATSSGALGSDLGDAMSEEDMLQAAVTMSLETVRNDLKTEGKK
Summary of the method: as §1

BAP1 = target: T2, BAP1 (UniProt Q92560)
T2 sequence (whole entry): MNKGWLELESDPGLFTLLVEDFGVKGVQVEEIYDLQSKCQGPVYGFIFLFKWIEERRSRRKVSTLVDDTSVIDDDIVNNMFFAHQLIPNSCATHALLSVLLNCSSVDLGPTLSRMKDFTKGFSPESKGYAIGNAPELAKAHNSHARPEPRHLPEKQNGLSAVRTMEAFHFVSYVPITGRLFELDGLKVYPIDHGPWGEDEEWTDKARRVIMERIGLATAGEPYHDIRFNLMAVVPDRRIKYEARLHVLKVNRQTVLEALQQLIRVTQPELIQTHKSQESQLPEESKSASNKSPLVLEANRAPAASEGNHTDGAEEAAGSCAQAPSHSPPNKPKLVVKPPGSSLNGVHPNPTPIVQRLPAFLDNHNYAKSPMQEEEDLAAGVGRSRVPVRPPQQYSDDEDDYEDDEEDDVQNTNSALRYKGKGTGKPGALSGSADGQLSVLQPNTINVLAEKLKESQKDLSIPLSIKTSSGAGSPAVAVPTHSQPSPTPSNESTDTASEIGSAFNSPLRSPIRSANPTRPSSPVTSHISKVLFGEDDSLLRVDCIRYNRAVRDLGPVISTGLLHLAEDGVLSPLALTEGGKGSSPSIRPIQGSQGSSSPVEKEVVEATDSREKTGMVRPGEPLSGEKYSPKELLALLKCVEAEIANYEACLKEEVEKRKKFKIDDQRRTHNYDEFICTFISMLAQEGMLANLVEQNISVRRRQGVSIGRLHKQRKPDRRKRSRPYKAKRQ
Summary of the method: as §1

EIF3F = EIF3F (UniProt O00303)
EIF3F, sequence (O00303 whole entry): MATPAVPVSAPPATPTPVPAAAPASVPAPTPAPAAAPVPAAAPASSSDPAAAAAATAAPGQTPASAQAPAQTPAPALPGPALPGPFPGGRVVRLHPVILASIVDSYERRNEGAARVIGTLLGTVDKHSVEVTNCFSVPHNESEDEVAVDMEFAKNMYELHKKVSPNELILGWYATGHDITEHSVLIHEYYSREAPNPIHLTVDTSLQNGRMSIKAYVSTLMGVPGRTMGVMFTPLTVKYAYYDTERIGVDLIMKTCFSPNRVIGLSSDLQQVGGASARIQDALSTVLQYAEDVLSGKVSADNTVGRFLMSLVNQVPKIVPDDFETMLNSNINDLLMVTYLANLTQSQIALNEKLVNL
Summary of the method: as §1

EIF3H = EIF3H (UniProt O15372)
EIF3H, sequence (O15372 whole entry): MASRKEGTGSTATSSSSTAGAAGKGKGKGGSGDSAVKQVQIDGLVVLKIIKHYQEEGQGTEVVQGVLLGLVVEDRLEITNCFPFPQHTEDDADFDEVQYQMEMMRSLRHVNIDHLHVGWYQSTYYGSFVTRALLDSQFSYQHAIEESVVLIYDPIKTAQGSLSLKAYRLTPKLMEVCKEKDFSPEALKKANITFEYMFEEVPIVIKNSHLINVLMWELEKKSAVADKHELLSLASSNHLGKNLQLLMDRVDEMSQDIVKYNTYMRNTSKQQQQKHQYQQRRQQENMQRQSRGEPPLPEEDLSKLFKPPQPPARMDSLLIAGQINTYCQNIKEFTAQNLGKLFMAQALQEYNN
Summary of the method: as §1

FAM105A = target: T3, FAM105A (UniProt Q9NUU6)
T3 sequence (whole entry): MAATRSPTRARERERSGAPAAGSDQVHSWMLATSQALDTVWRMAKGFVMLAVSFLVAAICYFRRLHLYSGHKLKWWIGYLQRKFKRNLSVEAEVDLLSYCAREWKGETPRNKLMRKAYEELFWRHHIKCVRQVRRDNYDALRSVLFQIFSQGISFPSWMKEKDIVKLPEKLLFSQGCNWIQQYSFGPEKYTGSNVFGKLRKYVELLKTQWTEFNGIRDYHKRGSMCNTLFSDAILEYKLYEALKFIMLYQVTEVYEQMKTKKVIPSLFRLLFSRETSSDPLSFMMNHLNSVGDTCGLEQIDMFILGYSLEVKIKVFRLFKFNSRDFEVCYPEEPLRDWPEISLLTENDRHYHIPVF
Summary of the method: as §1

OTUB1 = OTUB1 (UniProt Q96FW1)
OTUB1, sequence (Q96FW1 whole entry): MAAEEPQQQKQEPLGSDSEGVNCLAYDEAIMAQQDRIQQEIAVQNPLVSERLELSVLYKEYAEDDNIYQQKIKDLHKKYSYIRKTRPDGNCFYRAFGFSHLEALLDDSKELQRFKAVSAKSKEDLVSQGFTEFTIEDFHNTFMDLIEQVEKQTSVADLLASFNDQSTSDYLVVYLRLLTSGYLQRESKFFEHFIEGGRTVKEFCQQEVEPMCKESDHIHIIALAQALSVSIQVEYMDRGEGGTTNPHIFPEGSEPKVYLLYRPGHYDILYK
Summary of the method: as §1

OTUD4 = target: T4, OTUD4 (UniProt Q01804)
T4 sequence (whole entry): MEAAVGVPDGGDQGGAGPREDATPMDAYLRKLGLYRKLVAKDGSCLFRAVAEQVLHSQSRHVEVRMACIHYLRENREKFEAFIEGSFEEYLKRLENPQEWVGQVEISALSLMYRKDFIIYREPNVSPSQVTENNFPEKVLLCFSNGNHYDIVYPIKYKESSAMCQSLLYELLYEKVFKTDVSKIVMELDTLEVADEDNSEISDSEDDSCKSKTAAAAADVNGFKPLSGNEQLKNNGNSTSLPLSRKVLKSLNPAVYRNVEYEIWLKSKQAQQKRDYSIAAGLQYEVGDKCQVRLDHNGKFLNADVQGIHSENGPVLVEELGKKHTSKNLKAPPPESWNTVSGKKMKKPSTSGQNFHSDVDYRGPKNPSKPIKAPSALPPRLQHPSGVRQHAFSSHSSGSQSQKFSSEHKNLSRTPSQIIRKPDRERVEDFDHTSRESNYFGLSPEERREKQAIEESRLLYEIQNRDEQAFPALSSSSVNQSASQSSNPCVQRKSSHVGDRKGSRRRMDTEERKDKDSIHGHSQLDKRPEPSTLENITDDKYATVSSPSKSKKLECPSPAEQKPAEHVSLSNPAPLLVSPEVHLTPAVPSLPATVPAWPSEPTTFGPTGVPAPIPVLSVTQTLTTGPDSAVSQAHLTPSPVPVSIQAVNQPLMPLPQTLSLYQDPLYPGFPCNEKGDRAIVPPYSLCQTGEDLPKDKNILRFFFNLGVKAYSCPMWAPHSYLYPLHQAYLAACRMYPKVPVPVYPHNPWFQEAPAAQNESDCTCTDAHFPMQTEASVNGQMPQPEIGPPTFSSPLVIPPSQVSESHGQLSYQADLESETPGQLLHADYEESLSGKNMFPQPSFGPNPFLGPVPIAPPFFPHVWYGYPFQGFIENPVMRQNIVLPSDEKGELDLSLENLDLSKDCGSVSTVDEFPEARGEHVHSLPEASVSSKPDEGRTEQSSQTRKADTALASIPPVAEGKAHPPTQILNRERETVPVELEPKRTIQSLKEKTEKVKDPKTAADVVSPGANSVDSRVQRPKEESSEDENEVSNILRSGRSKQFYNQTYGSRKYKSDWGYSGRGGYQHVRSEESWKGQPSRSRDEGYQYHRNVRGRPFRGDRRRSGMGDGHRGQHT
Summary of the method: as §1

OTUD5 = target: T5, OTUD5 (UniProt Q96G74)
T5 sequence (whole entry): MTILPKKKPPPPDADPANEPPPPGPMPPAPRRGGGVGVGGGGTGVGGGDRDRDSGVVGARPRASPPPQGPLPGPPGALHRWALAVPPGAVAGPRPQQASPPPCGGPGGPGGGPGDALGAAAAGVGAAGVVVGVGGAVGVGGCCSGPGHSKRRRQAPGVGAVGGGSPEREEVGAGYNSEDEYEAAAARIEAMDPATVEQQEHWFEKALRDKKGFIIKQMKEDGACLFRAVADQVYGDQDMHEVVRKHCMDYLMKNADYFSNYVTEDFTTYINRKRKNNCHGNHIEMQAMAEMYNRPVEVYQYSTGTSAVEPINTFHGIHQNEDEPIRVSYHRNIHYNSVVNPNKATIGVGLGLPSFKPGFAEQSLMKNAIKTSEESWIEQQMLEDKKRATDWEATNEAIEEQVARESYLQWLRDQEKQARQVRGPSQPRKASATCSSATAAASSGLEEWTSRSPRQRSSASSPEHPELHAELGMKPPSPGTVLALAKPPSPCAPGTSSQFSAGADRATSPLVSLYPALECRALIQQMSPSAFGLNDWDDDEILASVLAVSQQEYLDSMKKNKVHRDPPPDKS
Summary of the method: as §1

Measured: log2 ratio of Biotin-Ahx-Ub-VS probe labelling

O=C(CCl)N1CCC(c2nc3ccccc3o2)CC1
inactive: ALG13 -0.377 | ATXN3 -0.627 | EIF3F -0.00792 | EIF3H 0.264 | FAM105A 0.258 | OTUB1 0.109 | OTUD4 -0.417 | OTUD5 -0.841
active: BAP1 -1.64
